Experimental data from PubChem BioAssay AID743279 (National Center for Advancing Translational Sciences (NCATS), 2014).
The campaign covered roughly 360,000 compounds. About 17,000 (4.7%) were called active. Another 5% or so got no clear call; they are omitted. This excerpt belongs to a sample that is enriched for actives. A number with no mark means an inactive call. Rule as the data show it: active = activity change below about -50%; inconclusive = mostly about -30% to -49%; inactive = weaker than that.

Assay: qHTS for Inhibitors of Inflammasome Signaling: IL-1-beta AlphaLISA Primary Screen
Settings: THP-1 LPS/ATP IL-1B secretion, 16 h; at 57.5 µM, stronger effect = lower value
Outline: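 Secreted IL-1B measured by AlphaLISA bead assay after 16 h compound exposure of THP-1 cells; compounds (final up to 57.5 uM) added 1 h before LPS (250 ng/mL) and ATP (1.25 mM) stimulation; lower signal means less secretion.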
% is scaled to controls: 0 for no effect and ±100 for the full control effect.

SMILES | activity change
COc1ccc(NC(=O)C(c2ccncc2)n2c(=O)c(-c3cc4ccccc4[nH]3)nc3ccccc32)cc1 (centres undefined) | -12%
CSc1nsc(NC(=O)Nc2ccccc2)n1 | 0%
CCCCn1nnnc1NCc1cc(OC)c(OC)c(OC)c1 | 25.2%
O=C(Nc1nnc(-c2ccccc2)o1)c1cc(-c2cccs2)nc2ccccc12 | 23%
O=C(NC1CCCCC1)C1CCC(CNS(=O)(=O)c2ccccc2)CC1 (centres undefined) | -6.12%
CCCC(C)n1[nH]c(=O)c2c(C)cc(C)nc21 (centres undefined) | -13.2%
Cc1cccc2sc(N(CCCN(C)C)C(=O)CCS(=O)(=O)c3ccccc3)nc12 | -96.3% (active)
Cc1ccc2nc(-c3cccnc3)c(NC3CCCC3)n2c1 | -1.15%
COc1cccc(/C=C/c2ccc3ccccc3n2)c1OC(C)=O | -103% (active)
CCn1ccnc1CN(C)Cc1nc(-c2ccc3c(c2)OCO3)no1 | 1.77%
CCn1cc(CN2CCC(C(=O)Nc3cccc(-c4cccc(Cl)c4)c3)CC2)c(C)n1 | -53.4% (active)
COc1ccc(-c2ccc3c(c2)C2CC3CCN2CCC#N)cc1 (centres undefined) | 12.2%
Cc1nc2nc3c(cn2n1)C(=O)CC(c1ccccc1)C3 (centres undefined) | 20.9%
COC(=O)C1(C(=O)OC)C[C@H](c2ccccc2)N(Cc2ccccc2OC)[C@@H]1c1ccccc1 | 12.2%
CCOC(=O)C1=NN(c2ccc(Cl)cc2)/C(=C/C2=NCCc3cc(OC)c(OC)cc32)S1 | -28.4%
CC(=O)OCCN(CCCn1c(-c2ccncc2)nc2ccccc21)c1nc(-c2ccc(C)cc2)cs1 | 14.2%
COc1ccc2sc(-c3ccc(N(C)C)cc3)c(C#CCO)c2c1 | -3.05%
NS(=O)(=O)c1ccc(CNC(=O)c2cc(S(=O)(=O)N3CCOCC3)ccc2N2CCCC2)cc1 | -15.8%
CN(C)C1CN(Cc2cn(Cc3ccccc3)nn2)S(=O)(=O)C1 (centres undefined) | -13.3%
COc1ccc(OCCNS(=O)(=O)Cc2ccccc2)cc1 | 5.88%
COCCNc1nc(NCc2ccc(NC(C)=O)cc2)c2sccc2n1 | 29.5%
CC(CN1CCCCC1)c1ccccc1 (centres undefined) | 11.2%
CC1(C(=O)NCc2ccc3c(c2)OCO3)CCN1C(=O)Cc1cccc2ccccc12 (centres undefined) | -20.8%
Cc1cccc(-n2ncc(C#N)c2-n2cccc2)c1 | 28.7%
